# Assay results: PubChem BioAssay
# Values joined by “and” are separate entries in the source; they are usually repeats but may differ in a detail not shown here. Identical values can stand only once. Records with an inconclusive call do not appear. For part of these data: Potency and affinity values are given separately. Some structures have more than one record in an assay (separate samples or runs), and their calls can disagree. Active and inactive are the calls of the source. Unless noted, no rule for the calls is given here.
# Columns and labels:
# [1] = test system: Aerobactin synthetase IucA (Klebsiella pneumoniae hvKP1); experiment: Biochemical IucA enzyme inhibition primary screen of the Spectrum library (AID 1346200); conditions: malachite green pyrophosphate, A620, at 8 µM, stronger effect = lower value;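 also: 100% = wells without compound and 0% = wells lacking enzyme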
# [2] = test system: Aerobactin synthetase IucA (Klebsiella pneumoniae, hypervirulent); experiment: IucA enzyme inhibition, biochemical, LOPAC library, absorbance readout (AID 1346212); conditions: IucA enzyme assay, absorbance (OD) readout; stronger effect = lower value;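 tested at 8 µM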;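 also: 100% = no compound wells and 0% = no enzyme wells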
# [3] = sensitizers of A549 cells to miR-34 induction, primary screen, imaging, A549 dox-inducible miR-34, nuclei and caspase counts (AID 1347080;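 active = compounds whose cell count with miR-34 switched on is under 0.7 times the count with it off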); conditions: A549 miR-34 inducible, Hoechst nuclei count, 48 h
# [4] = polyglutamine-triggered caspase-3 activation inhibitors, cell-based (AID 1583); conditions: polyglutamine-induced caspase-3 activation, cell assay; stronger effect = higher value;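 tested at 10 µM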
# [5] = molecular target: Huntingtin (Homo sapiens) (UniProt P42858); experiment: inhibitors of mutant Htt aggregation in vitro, dose response, QA1 (AID 1584); conditions: in vitro mutant huntingtin aggregation assay; confirmation test; at 10 µM; stronger effect = lower value
# Chain of Huntingtin (Homo sapiens) (P42858 whole entry, looked up): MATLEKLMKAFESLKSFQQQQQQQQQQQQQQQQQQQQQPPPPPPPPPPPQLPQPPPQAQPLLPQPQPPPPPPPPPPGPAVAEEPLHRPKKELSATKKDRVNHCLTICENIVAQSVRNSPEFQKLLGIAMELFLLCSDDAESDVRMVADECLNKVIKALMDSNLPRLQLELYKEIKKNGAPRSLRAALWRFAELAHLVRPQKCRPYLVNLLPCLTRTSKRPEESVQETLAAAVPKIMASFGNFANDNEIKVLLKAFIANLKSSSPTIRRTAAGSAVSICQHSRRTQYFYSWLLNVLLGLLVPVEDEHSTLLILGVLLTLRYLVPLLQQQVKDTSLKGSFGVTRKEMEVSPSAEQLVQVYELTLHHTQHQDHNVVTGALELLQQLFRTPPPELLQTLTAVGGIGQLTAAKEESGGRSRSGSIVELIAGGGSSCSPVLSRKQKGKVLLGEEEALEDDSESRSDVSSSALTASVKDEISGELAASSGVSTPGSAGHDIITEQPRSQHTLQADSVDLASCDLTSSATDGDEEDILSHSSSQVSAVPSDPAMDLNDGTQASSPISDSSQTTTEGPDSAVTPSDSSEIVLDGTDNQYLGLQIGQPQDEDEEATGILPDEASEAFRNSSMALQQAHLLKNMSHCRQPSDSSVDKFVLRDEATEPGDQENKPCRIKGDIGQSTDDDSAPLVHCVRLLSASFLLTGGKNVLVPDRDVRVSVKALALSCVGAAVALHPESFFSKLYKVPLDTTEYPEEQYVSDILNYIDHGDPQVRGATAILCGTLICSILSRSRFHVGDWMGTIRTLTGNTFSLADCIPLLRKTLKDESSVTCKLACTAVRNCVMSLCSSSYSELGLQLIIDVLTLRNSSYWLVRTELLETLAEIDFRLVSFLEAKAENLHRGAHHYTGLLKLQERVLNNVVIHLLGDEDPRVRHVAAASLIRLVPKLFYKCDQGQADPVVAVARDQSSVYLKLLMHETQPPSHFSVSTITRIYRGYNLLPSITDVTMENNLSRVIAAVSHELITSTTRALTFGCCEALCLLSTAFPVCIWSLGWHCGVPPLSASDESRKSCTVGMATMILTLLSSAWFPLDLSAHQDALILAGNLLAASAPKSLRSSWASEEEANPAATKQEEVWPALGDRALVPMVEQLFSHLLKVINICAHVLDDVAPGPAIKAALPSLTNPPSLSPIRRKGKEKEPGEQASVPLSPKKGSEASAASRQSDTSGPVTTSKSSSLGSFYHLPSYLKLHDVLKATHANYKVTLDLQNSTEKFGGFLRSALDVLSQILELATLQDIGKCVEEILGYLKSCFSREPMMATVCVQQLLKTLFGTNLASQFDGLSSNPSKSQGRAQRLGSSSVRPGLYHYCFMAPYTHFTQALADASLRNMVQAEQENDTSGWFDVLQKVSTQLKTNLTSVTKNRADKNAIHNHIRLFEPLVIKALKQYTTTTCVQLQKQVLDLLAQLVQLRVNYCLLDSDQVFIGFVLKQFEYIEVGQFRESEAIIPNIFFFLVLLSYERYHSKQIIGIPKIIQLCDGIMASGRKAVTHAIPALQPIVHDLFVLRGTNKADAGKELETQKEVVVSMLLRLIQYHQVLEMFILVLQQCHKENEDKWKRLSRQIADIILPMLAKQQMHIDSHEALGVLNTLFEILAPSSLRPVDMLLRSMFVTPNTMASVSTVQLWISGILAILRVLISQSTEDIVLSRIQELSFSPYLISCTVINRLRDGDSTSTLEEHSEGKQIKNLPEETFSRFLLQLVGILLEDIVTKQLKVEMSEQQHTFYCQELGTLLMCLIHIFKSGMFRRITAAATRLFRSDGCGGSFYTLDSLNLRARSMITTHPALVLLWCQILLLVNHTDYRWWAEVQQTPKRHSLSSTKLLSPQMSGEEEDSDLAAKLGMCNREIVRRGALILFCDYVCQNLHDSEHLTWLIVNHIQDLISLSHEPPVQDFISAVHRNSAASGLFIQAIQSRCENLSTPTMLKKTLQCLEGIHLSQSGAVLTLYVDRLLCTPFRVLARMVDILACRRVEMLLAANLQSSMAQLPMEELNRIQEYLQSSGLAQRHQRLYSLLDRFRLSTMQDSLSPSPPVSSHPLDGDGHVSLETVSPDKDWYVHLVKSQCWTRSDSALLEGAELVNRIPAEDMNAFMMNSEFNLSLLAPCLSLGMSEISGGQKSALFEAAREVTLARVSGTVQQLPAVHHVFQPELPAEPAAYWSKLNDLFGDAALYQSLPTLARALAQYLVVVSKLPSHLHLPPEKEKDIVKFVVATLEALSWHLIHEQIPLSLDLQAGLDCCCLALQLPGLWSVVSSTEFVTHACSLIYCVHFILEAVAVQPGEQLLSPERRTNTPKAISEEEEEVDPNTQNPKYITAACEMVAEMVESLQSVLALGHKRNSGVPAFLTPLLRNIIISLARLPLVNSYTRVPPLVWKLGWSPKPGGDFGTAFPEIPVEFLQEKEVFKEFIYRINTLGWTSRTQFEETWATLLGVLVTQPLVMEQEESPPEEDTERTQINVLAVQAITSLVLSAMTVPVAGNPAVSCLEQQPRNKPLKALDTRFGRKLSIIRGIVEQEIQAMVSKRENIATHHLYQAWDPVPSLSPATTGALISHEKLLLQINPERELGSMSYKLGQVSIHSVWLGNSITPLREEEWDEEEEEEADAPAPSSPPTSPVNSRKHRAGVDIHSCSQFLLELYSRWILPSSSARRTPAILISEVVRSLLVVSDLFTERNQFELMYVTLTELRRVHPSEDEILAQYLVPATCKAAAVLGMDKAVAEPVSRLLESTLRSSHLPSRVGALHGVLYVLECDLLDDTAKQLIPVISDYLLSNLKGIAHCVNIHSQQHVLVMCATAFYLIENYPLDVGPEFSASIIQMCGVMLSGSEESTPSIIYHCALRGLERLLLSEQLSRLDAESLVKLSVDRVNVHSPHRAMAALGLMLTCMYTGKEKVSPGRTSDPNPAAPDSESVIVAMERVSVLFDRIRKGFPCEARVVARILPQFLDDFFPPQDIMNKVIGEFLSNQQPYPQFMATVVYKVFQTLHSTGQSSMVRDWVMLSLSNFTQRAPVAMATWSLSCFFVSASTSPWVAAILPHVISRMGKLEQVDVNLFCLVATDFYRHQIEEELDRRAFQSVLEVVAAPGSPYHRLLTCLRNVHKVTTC
# [6] = suppressors of polyQ aggregation in yeast, 75Q-TubU reporter (AID 1593); conditions: Yeast 75Q polyglutamine aggregation reporter
# [7] = rescue of polyQ-huntingtin neuronal dysfunction in worms, whole organism, C. elegans mechanosensory neurons, N-terminal huntingtin (AID 1599); conditions: touch response, stronger effect = higher value
# [8] = inhibitors of mitochondrial cytochrome c release, biochemical, purified mitochondria (AID 1603); conditions: stronger effect = lower value;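 also: mouse liver mitochondria challenged with calcium chloride; signal normalized to the plate average as 100%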
# [9] = inhibitors of polyQ protein aggregation (AID 1604); conditions: polyglutamine-induced protein aggregation inhibition assay; stronger effect = higher value; tested at 2.5 µM
# [10] = enhancers of glutamate uptake in motor neurons, MN-1 cell line (AID 1612); conditions: MN-1 motor neuron cells, stronger effect = higher value;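 also: tested at 1 µM final; 0% = mean of DMSO vehicle wells on each plate; positive means more glutamate uptake than control and negative means less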
# [11] = suppressors of polyglutamine aggregation in yeast, 75Q-TubH (AID 1616); conditions: S. cerevisiae 75Q-TubH polyglutamine aggregation suppression; stronger effect = higher value
# [12] = circadian clock period modulators, cell-based, LOPAC library, luminescence reporter (AID 2774); conditions: circadian reporter cells, at 7 µM, actives lie on both sides;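 also: values are relative to mean of DMSO wells on each plate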
# [13] = test system: Hepatitis C virus NS3 helicase; experiment: HCV NS3 helicase inhibitors, primary screen, biochemical, fluorescence polarization, LOPAC1280 library (AID 687035; in the data active = inhibition above about 37%); conditions: Purified HCV NS3 helicase, Cy5-dT15 ssDNA binding fluorescence polarization; stronger effect = higher value; concentration not given here
# [14] = Cy5 fluorescence quenching or enhancement artefacts, artefact control for HCV NS3 helicase inhibitor project, biochemical, LOPAC1280 (AID 687037); conditions: Cy5-DNA-NS3h complex fluorescence interference counterscreen
# [15] = viability rescue of complex I mutant cybrids, primary screen, cell-based, galactose medium, ATP luminescence (AID 1645843;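 active = z-score of at least 1.8 in each of two replicates, scored against plate mean and spread of sample wells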;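 also: positive z means more ATP and so rescue of galactose-driven cybrid death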); conditions: complex I mutant cybrid cells, 72 h, stronger effect = higher value
# [16] = reducers of polyQ inclusions in PC12 cells, cell-based, NGF-treated PC12, GFPQ80 (AID 1614); conditions: PC12 NGF-treated GFP-polyQ80 inclusion reduction;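 also: lower means fewer inclusions and 0 means no inclusions at all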
# [17] = phospholipid biosynthesis inhibitors in animal cells, primary screen, cell-based, LOPAC library, screen 4 (AID 1347384); conditions: phospholipid biosynthesis inhibition screen, at 10 µM
# [18] = survival rescue of mitochondrial mutant cells in low glucose, primary screen, MELAS cybrids, Rieske KO mouse fibroblasts, CellTiter-Glo (AID 1508586;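 active = mean z-score across replicates of 1.96 or higher in either the MELAS or the Rieske mutant cell line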;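 also: z relative to plate mean and SD of compound and empty wells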)
# [19] = liver-stage malaria parasite growth inhibition, primary screen, cell-based, HepG2, luciferase luminescence, HepG2 viability (AID 624349; in the data active = parasite load remaining mostly below about 12%, no sharp cut-off; inactive = mostly above about 10%;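 also: 100% = mean of DMSO negative control wells on the same plate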); conditions: P. berghei liver stage in HepG2, luciferase luminescence, concentration not given here; parasite load remaining: stronger effect = lower value; viability: measured here: HepG2 viability without parasites
# [20] = molecular target: Mitogen-activated protein kinase 7 (Homo sapiens) (UniProt Q13164); experiment: ERK5 transactivation activators in reporter cells, primary screen, cell-based, HTS (AID 1508626;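 active = luciferase signal above three times the same-plate solvent-only control wells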;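 also: luciferase driven by Gal4-ERK5 fusion binding five Gal4 sites before minimal TATA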); conditions: HeLa Gal4-ERK5 transactivation, 18 h, at 5 µM, stronger effect = higher value
# [21] = molecular target: ATP-dependent translocase ABCB1 (Homo sapiens) (UniProt P08183); experiment: MDR1 (ABCB1) efflux transporter inhibition, cell-based (AID 377; in the data active = fluorescence slope change above about 50%); conditions: MDR1-expressing cells, fluorescent substrate accumulation slope; stronger effect = higher value; concentration not given here
# Chain of ATP-dependent translocase ABCB1 (Homo sapiens) (P08183 whole entry, looked up): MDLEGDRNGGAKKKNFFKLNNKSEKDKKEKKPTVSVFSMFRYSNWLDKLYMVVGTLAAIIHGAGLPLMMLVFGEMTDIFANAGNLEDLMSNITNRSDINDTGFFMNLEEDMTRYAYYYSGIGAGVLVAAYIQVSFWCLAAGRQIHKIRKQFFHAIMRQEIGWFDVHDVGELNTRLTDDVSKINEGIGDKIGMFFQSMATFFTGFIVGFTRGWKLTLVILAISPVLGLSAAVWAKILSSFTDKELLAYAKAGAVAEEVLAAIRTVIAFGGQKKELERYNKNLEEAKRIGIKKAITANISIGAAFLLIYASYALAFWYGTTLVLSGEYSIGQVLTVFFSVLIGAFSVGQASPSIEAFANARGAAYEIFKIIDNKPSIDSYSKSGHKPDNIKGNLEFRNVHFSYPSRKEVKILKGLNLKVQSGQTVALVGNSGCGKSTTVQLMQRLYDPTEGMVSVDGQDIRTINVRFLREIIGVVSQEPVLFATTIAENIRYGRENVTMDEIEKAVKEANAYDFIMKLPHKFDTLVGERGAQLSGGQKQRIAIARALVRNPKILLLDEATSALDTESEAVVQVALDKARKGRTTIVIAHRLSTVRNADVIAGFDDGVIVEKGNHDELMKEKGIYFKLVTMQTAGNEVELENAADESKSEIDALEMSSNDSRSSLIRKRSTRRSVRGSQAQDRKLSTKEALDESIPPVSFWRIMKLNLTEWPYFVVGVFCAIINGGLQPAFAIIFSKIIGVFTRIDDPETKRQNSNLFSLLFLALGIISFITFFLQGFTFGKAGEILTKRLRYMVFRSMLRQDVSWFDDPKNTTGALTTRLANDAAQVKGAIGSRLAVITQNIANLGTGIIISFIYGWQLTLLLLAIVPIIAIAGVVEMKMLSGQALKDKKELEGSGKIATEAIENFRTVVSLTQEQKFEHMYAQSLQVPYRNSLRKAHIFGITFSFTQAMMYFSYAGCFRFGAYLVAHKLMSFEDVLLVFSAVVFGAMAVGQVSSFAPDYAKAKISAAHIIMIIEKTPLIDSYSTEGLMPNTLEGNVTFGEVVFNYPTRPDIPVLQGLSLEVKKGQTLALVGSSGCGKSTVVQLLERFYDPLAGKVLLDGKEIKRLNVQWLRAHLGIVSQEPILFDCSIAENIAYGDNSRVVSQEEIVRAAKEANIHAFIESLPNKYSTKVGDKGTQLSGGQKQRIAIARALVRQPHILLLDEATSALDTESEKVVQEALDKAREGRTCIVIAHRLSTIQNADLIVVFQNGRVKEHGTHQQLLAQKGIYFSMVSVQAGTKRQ
# [22] = measured here: relative caspase fold change +Dox/-Dox
# [23] = measured here: total cells with miR-34 induction, stronger effect = lower value
# [24] = measured here: total cells without miR-34 induction
structure (smiles),measurement,setting,value
NC(=O)c1cccc(N)c1,activity remaining,[1],121% (inactive)
same,remaining activity,[2],113% (inactive)
CNCCCN1c2ccccc2CCc2ccccc21,activity remaining,[1],100% (inactive)
same,remaining activity,[2],105% (inactive)
COc1cc2nc(N3CCN(C(=O)c4ccco4)CC3)nc(N)c2cc1OC,activity remaining,[1],127% (inactive)
same,remaining activity,[2],84.9% (inactive)
Nc1ncn([C@@H]2O[C@H](CO)[C@@H](O)[C@H]2O)c(=O)n1,activity remaining,[1],104% (inactive)
same,remaining activity,[2],112% (inactive)
CN(C)C(=O)Oc1ccc[n+](C)c1,activity remaining,[1],93.4% (inactive)
same,remaining activity,[2],91.3% (inactive)
CN(C)CCCN1c2ccccc2Sc2ccccc21,activity remaining,[1],109% (inactive)
same,remaining activity,[2],95% (inactive)
CCCCCCCCCCCCCC(=O)O[C@@H]1[C@@H](C)[C@@]2(O)[C@@H](C=C(CO)C[C@]3(O)C(=O)C(C)=C[C@@H]23)[C@@H]2C(C)(C)[C@]12OC(C)=O,activity remaining,[1],115% (inactive)
same,remaining activity,[2],75.1% (inactive)
same,fold change,[3]; stronger effect = lower value,0.96 (inactive)
same,fold change,[3]; [22],1.01
same,cell count,[3]; [23],240
same,cell count,[3]; [24],250
O=C(O)c1cc2cc(Cc3cccnc3)ccc2o1,activity remaining,[1],121% (inactive)
same,remaining activity,[2],104% (inactive)
CCCNC(=O)NS(=O)(=O)c1ccc(Cl)cc1,activity remaining,[1],118% (inactive)
same,remaining activity,[2],103% (inactive)
O=c1c(O)c(-c2ccc(O)c(O)c2)oc2cc(O)cc(O)c12,activity remaining,[1],99.3% (inactive)
same,remaining activity,[2],122% (inactive)
CC/C(=C(\c1ccccc1)c1ccc(OCCN(C)C)cc1)c1ccccc1,activity remaining,[1],118% (inactive)
same,remaining activity,[2],107% (inactive)
C[N+]1(C)C2CC(OC(=O)[C@@H](CO)c3ccccc3)CC1C1OC12 (some centres not stated),activity remaining,[1],102% (inactive)
same,fold change,[3]; stronger effect = lower value,0.839 (inactive)
same,fold change,[3]; [22],1.06
same,cell count,[3]; [23],10100
same,cell count,[3]; [24],12100
O=C(/C=C/c1ccc(O)c(O)c1)OCCc1ccccc1,activity remaining,[1],78.8% (inactive)
same,remaining activity,[2],105% (inactive)
CCC1(c2ccccc2)C(=O)NCNC1=O,activity remaining,[1],125% (inactive)
same,remaining activity,[2],75.1% (inactive)
CN=C(N)NCCC[C@H](N)C(=O)O,activity remaining,[1],116% (inactive)
same,remaining activity,[2],111% (inactive)
CCOC(=O)N1CCC(=C2c3ccc(Cl)cc3CCc3cccnc32)CC1,activity remaining,[1],116% (inactive)
same,remaining activity,[2],112% (inactive)
CN(C)CCCN1c2ccccc2CCc2ccccc21,activity remaining,[1],107% (inactive)
same,remaining activity,[2],90.4% (inactive)
Fc1ccc(C(c2ccc(F)cc2)N2CCN(C/C=C/c3ccccc3)CC2)cc1,activity remaining,[1],117% (inactive)
same,remaining activity,[2],103% (inactive)
C[n+]1cc2c3c(ccc2c2ccc4cc5c(cc4c21)OCO5)OCO3,inhibition,[4],89.4%
same,aggregation ratio,[5],0.44
same,score,[6],0.8
same,rescue above control,[7],-18
same,cytochrome c release ratio,[8],1.22
same,inhibition of aggregation,[9],-2.89%
same,glutamate uptake change,[10],-11.9%
same,aggregation suppression score,[11],0.576
same,activity remaining,[1],97.5% (inactive)
same,remaining activity,[2],102% (inactive)
CC(=O)Nc1nnc(S(N)(=O)=O)s1,activity remaining,[1],103% (inactive)
same,remaining activity,[2],113% (inactive)
CN=C(NC#N)NCCSCc1nc[nH]c1C,activity remaining,[1],98.9% (inactive)
same,remaining activity,[2],116% (inactive)
NNc1nncc2ccccc12,activity remaining,[1],102% (inactive)
same,remaining activity,[2],101% (inactive)
NC(=O)N1c2ccccc2C=Cc2ccccc21,activity remaining,[1],114% (inactive)
same,remaining activity,[2],102% (inactive)
CC(N)C(=O)OC(C)(C)Cc1ccc(Cl)cc1 (configuration not stated),period change,[12],-0.005 h (inactive)
same,inhibition,[13],-4% (inactive)
same,fluorescence ratio (interference),[14],1 (inactive)
same,activity remaining,[1],86.1% (inactive)
same,remaining activity,[2],119% (inactive)
same,fold change,[3]; stronger effect = lower value,1.02 (inactive)
same,fold change,[3]; [22],1.79
same,cell count,[3]; [23],10500
same,cell count,[3]; [24],10300
same,z-score,[15],-0.85 (inactive)
Oc1cc(O)c2c(c1)O[C@H](c1ccc(O)c(O)c1)[C@@H](O)C2,activity remaining,[1],93% (inactive)
same,remaining activity,[2],106% (inactive)
CCN(Cc1ccncc1)C(=O)C(CO)c1ccccc1 (configuration not stated),activity remaining,[1],98.9% (inactive)
same,remaining activity,[2],98.9% (inactive)
CCN(CC)CCOC(=O)C1(C2CCCCC2)CCCCC1,activity remaining,[1],125% (inactive)
same,remaining activity,[2],92.7% (inactive)
CSc1ccc2c(c1)C(N1CCN(C)CC1)Cc1ccccc1S2 (configuration not stated),activity remaining,[1],103% (inactive)
same,remaining activity,[2],114% (inactive)
CN(C)CCCN1c2ccccc2Sc2ccc(C(F)(F)F)cc21,activity remaining,[1],108% (inactive)
same,remaining activity,[2],97% (inactive)
CN(C)c1nc(N(C)C)nc(N(C)C)n1,activity remaining,[1],118% (inactive)
same,remaining activity,[2],120% (inactive)
COc1cc([C@@H]2c3cc4c(cc3[C@H](O)[C@H]3COC(=O)[C@H]23)OCO4)cc(OC)c1OC,inhibition,[4],-31.7%
same,score,[6],0.81
same,rescue above control,[7],-13.8
same,cytochrome c release ratio,[8],1.06
same,inhibition of aggregation,[9],58.9%
same,glutamate uptake change,[10],21.3%
same,inclusion score,[16],2
same,aggregation suppression score,[11],0.784
same,activity remaining,[1],102% (inactive)
same,remaining activity,[2],124% (inactive)
CN1CCN(CCCN2c3ccccc3Sc3ccc(Cl)cc32)CC1,activity remaining,[1],123% (inactive)
same,remaining activity,[2],86.1% (inactive)
same,outcome,[17],inactive
COc1ccc2[nH]cc(CCNC(C)=O)c2c1,activity remaining,[1],111% (inactive)
same,remaining activity,[2],118% (inactive)
CC1OC1P(=O)(O)O (configuration not stated),period change,[12],-0.1 h (inactive)
same,inhibition,[13],-2% (inactive)
same,fluorescence ratio (interference),[14],1 (inactive)
same,activity remaining,[1],94.8% (inactive)
same,remaining activity,[2],105% (inactive)
same,fold change,[3]; stronger effect = lower value,1.08 (inactive) and 0.849 (inactive)
same,fold change,[3]; [22],1.1 and 5.83
same,cell count,[3]; [23],10700 and 11000
same,cell count,[3]; [24],9890 and 12900
same,z-score,[15],0.665 (inactive)
Cc1cc(C(C)(C)C)cc(C)c1CC1=NCCN1,activity remaining,[1],126% (inactive)
same,remaining activity,[2],115% (inactive)
CCn1cc(C(=O)O)c(=O)c2ccc(C)nc21,period change,[12],-0.11 h (inactive)
same,inhibition,[13],-5% (inactive)
same,fluorescence ratio (interference),[14],1 (inactive)
same,activity remaining,[1],117% (inactive)
same,remaining activity,[2],122% (inactive)
same,z-score,"[18]; MELAS cybrid survival, CellTiter-Glo 48 h, stronger effect = higher value",-0.303 (inactive) and 0.479 (inactive)
same,z-score,"[18]; Rieske KO mouse fibroblast survival, CellTiter-Glo 72 h",0.386 and -0.565
same,z-score,[15],0.725 (inactive) and 0.425 (inactive)
CCCC(CCC)C(=O)O,activity remaining,[1],108% (inactive)
same,remaining activity,[2],110% (inactive)
O=C(O)c1cc(=O)c2ccc(Cl)cc2[nH]1,activity remaining,[1],94.8% (inactive)
same,remaining activity,[2],85.9% (inactive)
NCCSSCCN,activity remaining,[1],116% (inactive)
same,remaining activity,[2],117% (inactive)
CC(C[N+](C)(C)C)OC(N)=O (configuration not stated),activity remaining,[1],116% (inactive)
same,remaining activity,[2],114% (inactive)
CN(C)CCC=C1c2ccccc2C=Cc2ccccc21,activity remaining,[1],111% (inactive)
same,remaining activity,[2],109% (inactive)
N[C@@H](CC(=O)N1CCn2c(nnc2C(F)(F)F)C1)Cc1cc(F)c(F)cc1F,activity remaining,[1],110% (inactive)
same,fold change,"[3]; stronger effect = lower value, cell number ratio, induced over uninduced",0.907 (inactive)
same,fold change,[3]; [22],5.09
same,cell count,[3]; [23],11900
same,cell count,[3]; [24],13100
CC[C@@]1(C2O[C@@H](C3O[C@@](O)(CC)[C@H](C)C[C@@H]3C)C[C@@H]2C)CC[C@H]([C@]2(C)CCC3(C[C@H](O)[C@@H](C)[C@@H]([C@H](C)[C@@H](OC)[C@H](C)C(=O)O)O3)O2)O1 (some centres not stated),parasite load remaining,[19],17.9% (inactive)
same,viability,[19],72.8%
same,activity remaining,[1],112% (inactive)
same,fold change,[3]; stronger effect = lower value,1.04 (inactive)
same,fold change,[3]; [22],1.48
same,cell count,[3]; [23],3480
same,cell count,[3]; [24],3340
same,luciferase signal,[20],32 AU (inactive)
NC(N)=NCCCCN=C(N)N,activity remaining,[1],119% (inactive)
same,remaining activity,[2],90.7% (inactive)
C[N+](C)(C)CCOC(N)=O,activity remaining,[1],93.2% (inactive)
same,remaining activity,[2],119% (inactive)
C=C1C2CC[C@H]3[C@]4(C)C[C@H](OC5OC(CO)C(OS(=O)(=O)O)C(OS(=O)(=O)O)C5OC(=O)CC(C)C)C[C@@H](C(=O)O)[C@H]4CC[C@]3(C2)[C@H]1O (some centres not stated),fluorescence slope change,[21],23.6% (inactive)
O=C(O)P(=O)(O)O,fluorescence slope change,[21],95.2% (active)
